Screening data: PubChem BioAssay, National Center for Advancing Translational Sciences (NCATS)
Rows were chosen to be rich in hits. Some 4.3% of all compounds tested hit in one or more screens of this group.
DRD3 antagonist = blocks the human D3 dopamine receptor | D3R cells, DiscoveRx beta-arrestin luminescence, antagonist mode; hits give low values | hit rate 2.5% among 360,000 | P35462 | max response, negative = inhibition, % | AID 652054; in the data active = max response below about -50%; inconclusive = no clear call, values can overlap the other calls
Target sequence (P35462 whole entry, looked up): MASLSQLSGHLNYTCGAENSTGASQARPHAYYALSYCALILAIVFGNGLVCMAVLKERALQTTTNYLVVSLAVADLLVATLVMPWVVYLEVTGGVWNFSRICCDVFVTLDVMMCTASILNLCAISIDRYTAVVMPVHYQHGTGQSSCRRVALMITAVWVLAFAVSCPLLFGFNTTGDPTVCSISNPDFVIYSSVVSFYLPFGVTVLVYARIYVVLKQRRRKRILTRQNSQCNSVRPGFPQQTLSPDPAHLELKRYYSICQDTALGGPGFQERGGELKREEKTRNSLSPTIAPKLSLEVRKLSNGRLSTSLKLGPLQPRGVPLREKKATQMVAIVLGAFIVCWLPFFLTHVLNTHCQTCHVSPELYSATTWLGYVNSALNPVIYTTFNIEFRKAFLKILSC
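Cells plated overnight at 1500 cells/well, then exposed to library compounds with dopamine controls for 90 minutes at 37 degrees C. DiscoveRx reagent added for 30–60 minutes at room temperature; luminescence read, quantitative HTS format.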
GLP-1R inv ag = GLP-1 receptor (human) inverse agonism; P43220; HEK293 GLP-1R CRE-luciferase, luminescence, 24 h; GLP-1R form is constitutively active; Potency, µM (highest dose often 38.3 µM), usual class: inhibitors; hit rate 1.6% among 410,000; AID 624417; also: nearly all actives have a fitted effect of over 55% in size
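Inverse agonists were sought by their lowering of basal cAMP reporter luciferase output in HEK293 cells stably carrying constitutively active human GLP-1R, after 24 h compound treatment.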
DRD3 agonist = agonists of human D3 dopamine receptor; AID 652048; max activation, %; P35462; D3R DiscoveRx beta-arrestin cells, luminescence, 90 min; hit rate 0.58% among 410,000; in the data active = max activation above about 30%
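Agonist-mode cell screen: cells plated at 1500/well and incubated overnight at 37 °C, then exposed to library compounds for 90 min at 37 °C. Detection reagent was added for 30–60 min at room temperature, and luminescence was read.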
GLP-1R agonist = GLP-1 receptor (human) agonism | P43220 | HEK293 GLP-1R CRE-luciferase, luminescence, 4-6 h; cells express a hypersensitive GLP-1R form | Potency, µM (doses to about 45.6 µM), actives largely listed as activators | hit rate 0.007% among 380,000 | AID 624172
Large screens that a line does not name were inactive. Unless noted, calls follow the shape of the dose curve; as a rule, active = well fitted curve in the direction sought with a large enough effect; inconclusive = small, poorly fitted or top-dose-only effect, or another doubt; inactive = no such curve, though single readings can be large; an effect the other way counts as inactive or inconclusive.

COc1ccc(S(=O)(=O)Nc2ccc3c(c2)sc(=O)n3C)cc1Cl	none (no result: DRD3 antagonist, GLP-1R agonist)
CCc1ccc(NC(=O)CCc2c(C)nn(-c3ccc(N4CCCC4)nn3)c2C)cc1	none (no result: DRD3 antagonist, GLP-1R agonist)
Cc1c(NC(=O)CN2C(=O)c3ccccc3S2(=O)=O)c(=O)n(-c2ccccc2)n1C	DRD3 antagonist -54.9
O=C(Nc1c(-c2ccc3c(c2)OCO3)[nH][nH]c1=O)c1ccc2c(c1)OCO2	DRD3 antagonist -78
O=C[C@H](O)[C@@H](O)[C@@H](O)[C@H](O)CO	none (no result: DRD3 antagonist, GLP-1R inv ag, GLP-1R agonist)
Cc1cc(C)c(S(=O)(=O)/N=C2\C=C(NS(=O)(=O)c3ccccc3)C(=O)c3ccccc32)c(C)c1	none
COc1ccccc1CN1CCN(C(=O)c2ccco2)CC1	DRD3 agonist 32
Cc1cc(N2CCN(C)CC2)nc(=S)[nH]1	DRD3 antagonist -81
CN(CC(=O)N1CCOCC1)Cc1c(Cl)cccc1NC(=O)c1ccccc1	none (no result: DRD3 antagonist, GLP-1R inv ag)
Cn1c(=O)c2c(ncn2CC(=O)OCC(=O)Nc2cc(Cl)ccc2C#N)n(C)c1=O	none
Cc1ccc(S/C=C\C(=O)c2ccccc2)cc1	DRD3 antagonist -52.8
O=C(/C=C/c1ccccc1)c1ccccc1	none
Nc1c(C(=O)O)ccc2c1C(=O)c1ccccc1C2=O	DRD3 antagonist inconclusive
COc1ccc(C(NC(=O)C2CCN(CCCOc3ccccc3)CC2)c2ccccn2)cc1 (centres undefined)	DRD3 antagonist -110, GLP-1R inv ag inconclusive
Cc1ccc(Sc2c(C=O)c3ccccc3n2C)cc1	GLP-1R inv ag 5.6µM
COc1ccc(C2c3c(n(C)c4ccccc34)C(=O)N2CC(=O)Nc2ccc(C)cc2Cl)cc1 (centres undefined)	none (no result: DRD3 antagonist, GLP-1R agonist)
CCN1CC2([N+](=O)[O-])C=CC(=O)C([N+](=O)[O-])(C1)C2CC(=O)c1ccccc1 (centres undefined)	DRD3 antagonist -68
Cc1ccc(S(=O)(=O)N2CCC(C(=O)NNC(=O)c3ccncc3)CC2)cc1	none
CCN1CC(CN(C)Cc2nc(-c3ccc(OC)c4ccccc34)oc2C)CC1=O (centres undefined)	GLP-1R inv ag 10µM
O=C(Nc1cccc(C(F)(F)F)c1)c1cccnc1NCCc1ccccc1	GLP-1R inv ag 3.5µM
O=C(CN1CCC(C(=O)c2ccc(Cl)cc2)CC1)Nc1ccc2c(c1)OCCO2	DRD3 antagonist -76.3, GLP-1R inv ag inconclusive
COc1ccc(OC)c(NC(=O)CCn2cccn2)c1	none (no result: DRD3 antagonist, GLP-1R agonist)
O=C(c1ccc(Br)s1)N1CCN(Cc2ccc3c(c2)OCO3)CC1	DRD3 antagonist -95, GLP-1R inv ag inconclusive
COc1ccccc1N1CCN(Cc2nc(-c3ccc(F)cc3)oc2C)CC1	DRD3 antagonist -115.5, GLP-1R inv ag inconclusive
CCCCC(CC)C(=O)Oc1ccc(O)c(C(C)(C)C)c1 (centres undefined)	GLP-1R inv ag 5.62µM
COC(=O)c1ccc(COc2ccc3ccc(=O)oc3c2)o1	none
CC(CCc1ccccc1)NC(=O)Cc1ccc([N+](=O)[O-])cc1 (centres undefined)	none
COc1ccc(N2CCN(CCCNC(=O)C3(S(=O)(=O)c4ccc(Cl)cc4)CC3)CC2)cc1	none
CSc1ncc(C(=O)Nc2cc(C)ccc2C)c(C)n1	none
CCc1ccc2oc(C(=O)N(Cc3cccc(Cl)c3)Cc3ccco3)c(C)c2c1	GLP-1R inv ag 8.91µM (no result: DRD3 antagonist, GLP-1R agonist)
COc1ccccc1OCC(=O)NC1CCCc2ccccc21 (centres undefined)	GLP-1R inv ag 11µM
CNC(=O)C1CCN(Cc2cc3ccccc3n2Cc2cccc(C)c2)CC1	GLP-1R inv ag inconclusive (no result: DRD3 antagonist, GLP-1R agonist)
CCn1c(-c2ccc(-c3ccccc3)cc2)c[nH]c1=S	GLP-1R inv ag inconclusive
Cc1ccc(S(=O)(=O)N2CCC(C(=O)N[C@@H](Cc3ccccc3)C(=O)O)CC2)cc1	DRD3 agonist 37
O=C1c2ccccc2C2=Nc3ccccc3SC(c3cccc(F)c3)C12 (centres undefined)	GLP-1R inv ag inconclusive
CCCN1CCC(NC(=O)Nc2ccc(F)cc2F)CC1	DRD3 antagonist -53
O=C(CCSCc1cnn(-c2ccccc2)c1-n1cccc1)NCc1ccccc1F	GLP-1R inv ag inconclusive (no result: DRD3 antagonist, GLP-1R agonist)
CO/N=C(/CNC(=O)c1ccc(Cl)cc1Cl)c1ccc(Cl)cc1	none
CCc1ccccc1Nc1nc(-c2cccnc2)cs1	GLP-1R inv ag 11µM
CSc1cccc(CN2CCN(CCc3ccccc3)C(CCO)C2)c1 (centres undefined)	DRD3 antagonist -114
Cc1ccccc1OCC(O)CN1CCCCC1 (centres undefined)	none
CCc1ccc2oc(C(=O)Nc3cccc(C(F)(F)F)c3)cc(=O)c2c1	none (no result: DRD3 antagonist, GLP-1R agonist)
COc1cccc(C2CC(c3c(-c4ccccc4)c4cc(Cl)ccc4[nH]c3=O)=NN2S(C)(=O)=O)c1OC (centres undefined)	GLP-1R inv ag inconclusive
COc1ccc(OCC(O)CN2CCN(c3ccc(Cl)cc3)CC2)cc1 (centres undefined)	DRD3 antagonist inconclusive, GLP-1R inv ag inconclusive
CC(=O)c1cccc(NC(=O)c2ccc(CN3CCc4ccccc4C3)cc2)c1	DRD3 antagonist -88.7, GLP-1R inv ag inconclusive
Cc1c(C(=O)NNc2c(Cl)cccc2Cl)n(C)oc1=O	GLP-1R inv ag 3.55µM
Cc1cc(NC(=O)c2sc(Nc3ccc(F)c(Cl)c3)nc2N)no1	none
O=C1CC2(CCOCC2)Oc2ccc3ccccc3c21	none
CCOC(=O)N1CCN(C(=O)C[C@@H]2C[C@@]3(C(=O)OCC)CCCC=C3N(Cc3ccc(Cl)cc3Cl)C2=O)CC1	GLP-1R inv ag inconclusive
O=C1C=CC(=O)N1CCNc1ncc(C(F)(F)F)cc1Cl	DRD3 antagonist -112.6, GLP-1R inv ag 11.2µM
Cc1ccc(Sc2c([N+](=O)[O-])c(=O)n(C)c3ccccc23)cc1	DRD3 antagonist -72
CCC(Oc1ccccc1)C(=O)Nc1cc(-c2ccccc2OC)nn1-c1ccccc1 (centres undefined)	GLP-1R inv ag 4.47µM (no result: DRD3 antagonist, GLP-1R agonist)
CCN(CC)C(=O)CSc1nc2ccccc2c(=O)n1CC1CCCCC1	GLP-1R inv ag 5.6µM
CCc1cccc(NS(=O)(=O)c2ccc3c(c2)NC(=O)C(C)S3)c1 (centres undefined)	GLP-1R inv ag 11µM
CC(C)(C)NC(=O)COC(=O)c1c2c(nc3ccccc13)CCC2	none
COc1cc(/C=C2\CCC/C(=C\c3ccc(O)c(OC)c3)C2=O)ccc1O	GLP-1R inv ag inconclusive
Cc1ccc(NC(=O)COC(=O)c2c(-c3ccccc3)noc2C)cc1	GLP-1R inv ag 10µM
CC(C)[C@H](NC(=O)c1ccccc1)C(=O)OCC(=O)NCC1CCCO1 (some centres undefined)	none
O=C(Nc1cccc(C(=O)O)c1)Nc1ccccc1Cl	GLP-1R inv ag 4.5µM
O=C(N/N=C/c1cn(CCOc2ccccc2)c2ccccc12)c1ccncc1	none
CC(CNC(=O)Cn1cnc2c(NCc3ccccc3)ncnc21)c1ccccc1 (centres undefined)	DRD3 agonist 45
Cc1csc2ncnc(NC3CCN(Cc4ccccc4)CC3)c12	DRD3 antagonist -90, GLP-1R inv ag inconclusive
CCOC(=O)C(CC)/C(C)=N/NC(=O)c1ccc([N+](=O)[O-])cc1 (centres undefined)	DRD3 antagonist -64
O=[N+]([O-])c1cccc(OCCCN2CCC(Cc3ccccc3)CC2)c1	DRD3 antagonist -101, GLP-1R inv ag inconclusive
Clc1ccccc1Cc1cn2cc(-c3ccccc3)nc2s1	GLP-1R inv ag inconclusive (no result: DRD3 antagonist)
